Measured values reported in PubChem BioAssay (Tox21).
Records with an inconclusive call do not appear. Entries that show only a call come without a potency. The source made the active and inactive calls. Unless noted, calls come from the whole dose curve.

Assays:
[1] = Nuclear factor erythroid 2-related factor 2/antioxidant responsive element (Nrf2/ARE) small molecule agonists: luciferase reporter gene qHTS assay in human keratinocytes (AID 1919969); note: nearly all actives have a fitted effect of over 35% in size; note: potency is the fitted concentration of half-maximal effect
[2] = biological target: Gonadotropin-releasing hormone receptor (Homo sapiens) (UniProt P30968); experiment: Human gonadotropin-releasing hormone receptor (GnRHR) small molecule agonists, calcium flux assay in GnRHR-HEK293 cells (AID 1920063); note: nearly all actives have a fitted effect of over 35% in size; note: potency is the fitted concentration of half-maximal effect
Sequence of Gonadotropin-releasing hormone receptor (Homo sapiens) (P30968 whole entry, looked up): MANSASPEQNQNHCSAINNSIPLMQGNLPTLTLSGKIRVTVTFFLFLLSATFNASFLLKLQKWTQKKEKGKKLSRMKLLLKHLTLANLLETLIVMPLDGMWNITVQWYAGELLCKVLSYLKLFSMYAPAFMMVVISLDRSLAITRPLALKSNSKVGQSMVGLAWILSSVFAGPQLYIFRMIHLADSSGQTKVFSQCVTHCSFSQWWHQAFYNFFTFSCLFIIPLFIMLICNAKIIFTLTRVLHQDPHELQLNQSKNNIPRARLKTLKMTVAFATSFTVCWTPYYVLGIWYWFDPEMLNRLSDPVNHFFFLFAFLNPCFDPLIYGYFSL
Outline: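 Stable human GnRHR HEK293 line. 18 h plating, then calcium dye for 1 h at 37 C. Agonist-mode compound addition from DMSO stocks; fluorescence monitored 3 min.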

[3] = G protein-coupled receptor (GPCR) small molecule agonists, calcium flux assay: HEK293 wild type cell line counter screen (AID 1920065); note: potency is the fitted concentration of half-maximal effect
Outline: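 Following 18 h incubation at 37 C/5% CO2, plates got calcium dye for 1 h; compounds, ATP or DMSO were then pinned in and fluorescence followed kinetically (480/540 nm).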

[4] = p53 small molecule agonists, cell-based qHTS assay with human liver microsomes (AID 1963577)
Outline: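 Compounds act here after metabolic activation: human liver microsomes and NADPH, both at 0.5 mg/mL final, were co-added to p53RE-bla cells. Incubation ran 16 h at 37 C, followed by LiveBLAzer detection.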

[5] = p53 small molecule agonists, cell-based qHTS assay with rat liver microsomes (AID 1963578)
Outline: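 Read-out is beta-lactamase reporter fluorescence (LiveBLAzer, 2 h, room temperature, dark) in p53RE-bla cells treated 16 h at 37 C with compound, rat liver microsomes and NADPH, both 0.5 mg/mL final.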

[6] = p53 small molecule agonists, cell-based qHTS assay with human liver microsomes: qHTS cell viability counter screen (AID 1963579); note: nearly all actives have a fitted effect of over 45% in size
Outline: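 Cells carrying the p53 response-element beta-lactamase reporter are treated for 16 h at 37 C with test compounds in the presence of human liver microsomes and NADPH (both 0.5 mg/mL final); ATP-based CellTiter-Glo luminescence then reports viability.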

[7] = p53 small molecule agonists, cell-based qHTS assay: qHTS cell viability counter screen (AID 1963581); note: nearly all actives have a fitted effect of over 45% in size
Outline: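 qHTS counter screen: 16 h compound exposure at 37 C of p53RE-bla HCT-116 cells (4,000 per well, seeded 5 h prior), cell viability by ATP luminescence.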

[8] = biological target: 5-hydroxytryptamine receptor 2A (Homo sapiens) (UniProt P28223); experiment: 5-hydroxytryptamine receptor 2A (HTR2A) small molecule antagonists, cell-based qHTS assay (AID 1963586); note: nearly all actives have a fitted effect of over 45% in size; note: potency is the fitted concentration of half-maximal effect
Sequence of 5-hydroxytryptamine receptor 2A (Homo sapiens) (P28223 whole entry, looked up): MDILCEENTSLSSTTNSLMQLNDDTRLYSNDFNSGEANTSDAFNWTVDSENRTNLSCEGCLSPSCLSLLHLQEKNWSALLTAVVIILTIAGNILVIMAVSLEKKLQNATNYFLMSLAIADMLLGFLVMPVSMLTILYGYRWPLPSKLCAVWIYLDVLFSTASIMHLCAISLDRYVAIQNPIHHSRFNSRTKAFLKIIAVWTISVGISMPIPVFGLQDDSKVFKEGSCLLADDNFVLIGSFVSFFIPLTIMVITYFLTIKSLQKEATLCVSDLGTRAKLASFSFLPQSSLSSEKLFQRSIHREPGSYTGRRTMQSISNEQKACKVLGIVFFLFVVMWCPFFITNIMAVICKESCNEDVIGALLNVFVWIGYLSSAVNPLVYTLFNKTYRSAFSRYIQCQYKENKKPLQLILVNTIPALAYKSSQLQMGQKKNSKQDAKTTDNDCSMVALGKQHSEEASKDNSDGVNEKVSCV
Outline: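 CHO cells stably expressing human HTR2A were plated for 18 h at 37 C, then loaded with calcium dye for 1 h. Compounds were preincubated 5 min at room temperature before DOI (4 nM solution) was added. Kinetic fluorescence was read for 3 min.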

[9] = biological target: 5-hydroxytryptamine receptor 2A (Homo sapiens) (UniProt P28223); experiment: 5-hydroxytryptamine receptor 2A (HTR2A) small molecule agonists, cell-based qHTS assay (AID 1963587); note: nearly all actives have a fitted effect of over 30% in size; note: potency is the fitted concentration of half-maximal effect
Outline: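 CHO cells stably expressing human HTR2A, plated 18 h, loaded with calcium dye 1 h at 37 C. Agonist mode: compounds added and intracellular calcium fluorescence recorded kinetically for 2 min at 1 sec intervals.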

[10] = biological target: Muscarinic acetylcholine receptor M1 (Homo sapiens) (UniProt P11229); experiment: Cholinergic receptor muscarinic 1 (CHRM1) small molecule agonists, cell-based qHTS assay (AID 1963589); note: nearly all actives have a fitted effect of over 35% in size; note: potency is the fitted concentration of half-maximal effect
Sequence of Muscarinic acetylcholine receptor M1 (Homo sapiens) (P11229 whole entry, looked up): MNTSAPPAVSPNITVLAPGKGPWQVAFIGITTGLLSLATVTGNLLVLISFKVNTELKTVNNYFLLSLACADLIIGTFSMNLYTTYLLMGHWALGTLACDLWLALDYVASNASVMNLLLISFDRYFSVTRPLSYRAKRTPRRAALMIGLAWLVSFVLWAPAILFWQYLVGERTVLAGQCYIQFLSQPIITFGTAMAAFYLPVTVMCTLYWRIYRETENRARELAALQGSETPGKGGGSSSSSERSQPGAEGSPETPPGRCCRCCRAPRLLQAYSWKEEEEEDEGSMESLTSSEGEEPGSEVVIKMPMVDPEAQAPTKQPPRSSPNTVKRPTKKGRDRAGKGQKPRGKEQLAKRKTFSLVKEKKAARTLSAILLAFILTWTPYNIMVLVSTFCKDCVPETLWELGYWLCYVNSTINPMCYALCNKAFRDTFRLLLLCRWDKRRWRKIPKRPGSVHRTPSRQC
Outline: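 Kinetic fluorescence (1 s intervals) of calcium-sensitive dye in human M1 CHO cells after compound addition; cells pre-incubated 18 h at 37 C/5% CO2 and dye-loaded 1 h.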

[11] = cAMP Responsive Elements (CRE) small molecule antagonists, cell-based qHTS assay (AID 1963591; active = well fitted inhibition curve with a large enough effect in the signal ratio in the repeat runs, not every such curve was filed as active; the % refers to the signal ratio)
Outline: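 Reporter line CRE-bla HEK 293T in dialyzed-FBS DMEM; cells preincubated 18 h, treated 3 h with compound plus NKH477 (0.25 uM final); LiveBLAzer FRET, 2 h RT.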

[12] = biological target: Beta-2 adrenergic receptor (Homo sapiens) (UniProt P07550); experiment: Adrenergic beta2 receptor (ADRB2) small molecule antagonists, cell-based qHTS assay (AID 1963592); note: series mostly up to about 92 µM; nearly all actives have a fitted effect of over 50% in size
Sequence of Beta-2 adrenergic receptor (Homo sapiens) (P07550 whole entry, looked up): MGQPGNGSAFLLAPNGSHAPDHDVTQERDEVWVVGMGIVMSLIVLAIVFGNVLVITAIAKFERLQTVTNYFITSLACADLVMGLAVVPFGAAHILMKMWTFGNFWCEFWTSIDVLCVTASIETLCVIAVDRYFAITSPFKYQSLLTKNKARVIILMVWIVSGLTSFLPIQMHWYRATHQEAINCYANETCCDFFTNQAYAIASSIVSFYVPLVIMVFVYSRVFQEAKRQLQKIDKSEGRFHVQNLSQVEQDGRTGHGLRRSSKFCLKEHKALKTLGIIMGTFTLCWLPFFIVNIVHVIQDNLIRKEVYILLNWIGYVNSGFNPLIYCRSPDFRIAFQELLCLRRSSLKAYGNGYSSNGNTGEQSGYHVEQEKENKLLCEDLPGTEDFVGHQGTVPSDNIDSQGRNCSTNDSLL
Outline: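 Assay format: CHO-ADRB2 cells, 18-20hr seeding at 37C/5% CO2, then compound plus 1nM isoproterenol agonist mix for 0.5hr RT. Homogeneous time-resolved fluorescence cAMP detection after 1hr, expressed as 665/615 nm ratio.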

[13] = biological target: Beta-2 adrenergic receptor (Homo sapiens) (UniProt P07550); experiment: Adrenergic beta2 receptor (ADRB2) small molecule agonists, cell-based qHTS assay (AID 1963593);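 note: CHO cells stably overexpressing human ADRB2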
Outline: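 CHO cells stably over-expressing ADRB2 were plated overnight at 37C, then dosed with compounds plus a stimulation mix containing 100uM IBMX and 25uM Ro-20-1724 for 0.5hr at room temperature. cAMP was measured by HTRF competition, 1hr.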

[14] = biological target: D(2) dopamine receptor (Homo sapiens) (UniProt P14416); experiment: Dopamine D2 receptor (DRD2) small molecule agonists, cell-based qHTS assay (AID 1963594); note: nearly all actives have a fitted effect of over 35% in size
Sequence of D(2) dopamine receptor (Homo sapiens) (P14416 whole entry, looked up): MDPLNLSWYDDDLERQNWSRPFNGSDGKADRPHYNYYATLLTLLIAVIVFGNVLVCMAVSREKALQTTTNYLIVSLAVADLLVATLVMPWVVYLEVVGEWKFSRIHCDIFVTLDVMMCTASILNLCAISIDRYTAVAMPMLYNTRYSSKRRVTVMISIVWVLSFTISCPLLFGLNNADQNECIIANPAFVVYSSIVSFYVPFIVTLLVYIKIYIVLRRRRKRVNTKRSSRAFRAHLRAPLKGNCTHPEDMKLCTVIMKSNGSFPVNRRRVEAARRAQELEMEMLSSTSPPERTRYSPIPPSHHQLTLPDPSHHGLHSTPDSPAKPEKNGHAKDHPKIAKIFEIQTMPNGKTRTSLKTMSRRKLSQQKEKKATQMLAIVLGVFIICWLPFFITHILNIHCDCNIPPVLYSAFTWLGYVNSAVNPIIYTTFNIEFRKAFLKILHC
Outline: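 HEK293 cells stably expressing human DRD2, pre-treated with PDE inhibitor Ro20-1724 (0.1 mM final) and compound 10 min at room temperature, then stimulated with NKH477 (200nM […]) for 30 min. cAMP read by HTRF (665/620 nm).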

[15] = biological target: D(2) dopamine receptor (Homo sapiens) (UniProt P14416); experiment: Dopamine D2 receptor (DRD2) small molecule antagonists, cell-based qHTS assay (AID 1963595; active = well fitted inhibition curve with a large enough effect in the signal ratio in the repeat runs, with a control signal flat; the % refers to the signal ratio)
Outline: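 HTRF cAMP read-out at 665 and 620 nm emission (340 nm excitation). Antagonist mode: compounds were tested against 12 nM quinpirole in DRD2-HEK293 cells, with 200 nM NKH477 raising cAMP and 0.1 mM Ro20-1724 blocking its breakdown.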

[16] = biological target: KiSS-1 receptor (Homo sapiens) (UniProt Q969F8); experiment: Human kisspeptin (KISS1R) small molecule agonists, calcium flux assay in KISS1R-HEK293 cells (AID 1920064; active = well fitted activation curve with a large enough effect in the repeat runs)
Sequence of KiSS-1 receptor (Homo sapiens) (Q969F8 whole entry, looked up): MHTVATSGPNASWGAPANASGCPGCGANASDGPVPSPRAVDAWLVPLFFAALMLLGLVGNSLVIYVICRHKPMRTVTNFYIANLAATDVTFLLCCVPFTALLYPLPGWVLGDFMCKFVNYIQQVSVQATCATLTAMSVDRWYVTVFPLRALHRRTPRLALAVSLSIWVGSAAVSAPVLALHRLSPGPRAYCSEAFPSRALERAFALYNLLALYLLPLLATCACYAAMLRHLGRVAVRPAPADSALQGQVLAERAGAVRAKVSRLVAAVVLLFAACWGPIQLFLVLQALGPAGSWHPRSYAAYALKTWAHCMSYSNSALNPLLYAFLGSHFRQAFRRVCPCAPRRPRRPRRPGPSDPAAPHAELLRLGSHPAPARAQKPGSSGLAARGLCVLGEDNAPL
Outline: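 After overnight (18 h) culture at 37 C/5% CO2, human KISS1R-HEK293 cells received calcium dye for 1 h, then test compound; emission at 540 nm (excitation 480 nm) was tracked for 3 min.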

[17] = p53 small molecule agonists, cell-based qHTS assay with rat liver microsomes: qHTS cell viability counter screen (AID 1963580); note: nearly all actives have a fitted effect of over 45% in size
Outline: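 After the beta-lactamase ratio was read, CellTiter-Glo was added to the same wells and luminescence measured at 30 min; cells had been treated 16 h at 37 C with compounds, rat liver microsomes and NADPH (0.5 mg/mL final each).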

[18] = biological target: Muscarinic acetylcholine receptor M1 (Homo sapiens) (UniProt P11229); experiment: Cholinergic receptor muscarinic 1 (CHRM1) small molecule antagonists, cell-based qHTS assay (AID 1963588); note: nearly all actives have a fitted effect of over 40% in size; note: potency is the fitted concentration of half-maximal effect
Outline: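 Compounds were tested at 15 concentrations in three independent runs. Dye-loaded CHRM1-CHO cells were exposed 5 min at room temperature before stimulation by acetylcholine added at 50nM. Intracellular calcium was read kinetically on FDSS for 3 min.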

[19] = cAMP Responsive Elements (CRE) small molecule agonists, cell-based qHTS assay (AID 1963590)
Outline: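 Test agents in DMSO were incubated 3 h at 37 C/5% CO2 with CRE-bla HEK 293T cells seeded 18 h earlier; LiveBLAzer B/G FRET substrate was added and read after 2 h at room temperature.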

[20] = p53 small molecule agonists, cell-based qHTS assay (AID 1963582; active = well fitted activation curve with a large enough effect in the signal ratio in the repeat runs, not every such curve was filed as active; the % refers to the signal ratio)
Outline: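 Measured: fluorescence from cleaved LiveBLAzer substrate. System: p53RE-bla cells, 16 h compound treatment at 37 C, 2 h substrate step at room temperature.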

| SMILES | Potency [1] | Potency [2] | Potency [3] | Potency [4] | Potency [5] | Potency [6] | Potency [7] | Potency [8] | Potency [9] | Potency [10] | Potency [11] | Potency [12] | Potency [13] | Potency [14] | Potency [15] | Potency [16] | Potency [17] | Potency [18] | Potency [19] | Potency [20] |
| --- | --- | --- | --- | --- | --- | --- | --- | --- | --- | --- | --- | --- | --- | --- | --- | --- | --- | --- | --- | --- |
| O=[N+]([O-])c1ccc(Oc2ccc(C(F)(F)F)cc2[N+](=O)[O-])cc1 | 48.6 µM (active) | inactive | inactive | inactive | inactive | inactive | inactive | inactive | inactive | inactive | inactive | inactive | inactive | inactive | inactive | – | – | – | – | – |
| CC[C@H](O)C(C[C@H](C)N(C)C)(c1ccccc1)c1ccccc1 | inactive | inactive | inactive | – | – | inactive | inactive | – | inactive | inactive | inactive | inactive | – | inactive | inactive | inactive | inactive | 34.1 µM (active) | inactive | – |
| CC1(C)CC/C(=C/c2ccc(Cl)cc2)C1(O)Cn1cncn1 (configuration not stated) | 43 µM (active) | inactive | inactive | – | – | inactive | – | – | – | inactive | – | – | – | – | inactive | inactive | inactive | inactive | – | – |
| Cc1ccc2cc3c(ccc4ccccc43)c3c2c1CC3 | inactive | inactive | inactive | – | – | inactive | inactive | – | – | – | inactive | inactive | inactive | inactive | inactive | inactive | inactive | – | inactive | – |
| CCOP(=S)(OCC)Oc1cc(Cl)c(Br)cc1Cl | 61.1 µM (active) | inactive | inactive | – | – | – | inactive | inactive | inactive | inactive | – | inactive | – | inactive | inactive | inactive | inactive | inactive | – | – |
| CCC1(CC)C(=O)NC(=O)NC1=O | inactive | inactive | inactive | – | – | – | – | inactive | inactive | inactive | – | inactive | – | inactive | – | inactive | inactive | inactive | inactive | – |
| O=C(NC(O)C(Cl)(Cl)Cl)NC(O)C(Cl)(Cl)Cl (configuration not stated) | inactive | inactive | inactive | – | – | inactive | inactive | inactive | inactive | inactive | inactive | – | inactive | inactive | inactive | inactive | inactive | inactive | inactive | – |
| CCCCOCN(C(=O)CCl)c1c(CC)cccc1CC | 24.3 µM (active) | inactive | – | inactive | inactive | inactive | inactive | inactive | inactive | inactive | – | inactive | – | – | – | inactive | inactive | inactive | – | – |
| CCOP(=S)(Oc1ccc([N+](=O)[O-])cc1)c1ccccc1 (configuration not stated) | inactive | inactive | inactive | – | – | inactive | inactive | inactive | inactive | inactive | inactive | – | inactive | – | inactive | inactive | inactive | – | inactive | – |
| O=[N+]([O-])c1cc(C(F)(F)F)cc([N+](=O)[O-])c1Cl | inactive | inactive | inactive | – | – | inactive | – | – | inactive | inactive | inactive | inactive | – | inactive | inactive | inactive | inactive | inactive | – | – |
| COc1ccc(-c2ccccc2)cc1NNC(=O)OC(C)C | inactive | inactive | – | inactive | inactive | inactive | inactive | inactive | – | inactive | inactive | inactive | – | – | inactive | inactive | – | inactive | – | – |
| CCOP(=S)(NC(C)C)Oc1ccccc1C(=O)OC(C)C (configuration not stated) | inactive | inactive | – | – | – | inactive | inactive | inactive | inactive | inactive | – | inactive | – | inactive | inactive | inactive | inactive | inactive | – | – |
| CC(Cl)C(C)Cl (configuration not stated) | inactive | inactive | inactive | inactive | inactive | inactive | inactive | inactive | inactive | inactive | – | inactive | – | inactive | inactive | – | inactive | inactive | inactive | inactive |
| Nc1nc(N)c(N)c(N)n1 | inactive | 39.1 µM (active) | 39.1 µM (active) | inactive | inactive | inactive | inactive | inactive | 43.9 µM (active) | 55.2 µM (active) | inactive | inactive | – | – | – | – | inactive | inactive | inactive | inactive |
| CC(C)(C)c1cc([N+](=O)[O-])cc(C(C)(C)C)c1O | 34.4 µM (active) | inactive | – | inactive | inactive | inactive | inactive | inactive | inactive | inactive | – | – | – | inactive | inactive | inactive | inactive | – | – | – |
| CC1(C)CN=C(NN=C(/C=C/c2ccc(C(F)(F)F)cc2)/C=C/c2ccc(C(F)(F)F)cc2)NC1 | inactive | inactive | – | inactive | – | inactive | – | inactive | inactive | – | – | inactive | – | inactive | inactive | inactive | – | inactive | – | – |
| Nc1ccc(Cc2ccc(N)c(Cl)c2)cc1Cl | inactive | inactive | – | inactive | inactive | – | inactive | – | – | inactive | – | – | – | inactive | inactive | inactive | – | inactive | inactive | inactive |
| CCCN(CC)CC1COC2(CCC(C(C)(C)C)CC2)O1 (configuration not stated) | – | inactive | inactive | inactive | inactive | inactive | inactive | 10.6 µM (active) | 43.6 µM (active) | inactive | inactive | inactive | inactive | inactive | inactive | inactive | inactive | inactive | inactive | inactive |
